This is a sample that favours compounds with a hit; in the whole collection about 12% have one here.
BAZ2B block = BAZ2B (human) inhibition | Q9UIF8 | AlphaScreen BAZ2B-H3K14Ac peptide displacement | Potency, µM (titrated, usually from 114 µM), most hits filed as inhibitors | actives 4.4% (n = 360,000); note: nearly all actives have a fitted effect of over 60% in size
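Complex of BAZ2B and biotin-H3K14Ac (50 nM apiece) forms over 30 min at RT, then faces library compounds up to 110 uM for another 30 min; AlphaScreen beads added, 20 min dark incubation, luminescence read.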
PI5P4K alpha inh = PI5P4K alpha (human) kinase inhibition; P48426; PI5P4Kalpha enzyme, ADP-Glo luminescence, 60 min; active compounds read low; max response, %; actives 1.2% (n = 330,000); AID 652105; active = max response of -50% or lower; inconclusive = between -30% and -50%; inactive = -30% or higher; note: value at the top dose of about 77 µM
Target sequence (P48426 whole entry, looked up): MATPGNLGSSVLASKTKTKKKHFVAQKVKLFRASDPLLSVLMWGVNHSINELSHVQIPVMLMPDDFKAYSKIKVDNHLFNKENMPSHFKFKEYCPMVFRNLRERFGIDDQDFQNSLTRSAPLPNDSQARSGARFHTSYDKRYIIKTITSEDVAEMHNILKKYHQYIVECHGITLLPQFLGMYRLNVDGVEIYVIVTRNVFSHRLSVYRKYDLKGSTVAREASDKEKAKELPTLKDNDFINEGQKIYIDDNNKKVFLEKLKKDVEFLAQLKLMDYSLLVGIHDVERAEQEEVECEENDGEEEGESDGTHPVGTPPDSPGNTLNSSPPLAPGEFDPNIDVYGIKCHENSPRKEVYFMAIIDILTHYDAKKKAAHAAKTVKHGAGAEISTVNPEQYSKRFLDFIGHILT
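Compounds were pin-transferred onto PI5P4Kalpha and substrate in HEPES pH 7.4 buffer with EGTA, CHAPS and 5% DMSO. ATP (5 microM final) started the reaction, which ran 60 minutes at room temperature before ADP-Glo detection.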
HP1b binding inh = blocks HP1-beta chromodomain binding to methylated histone tails; AlphaScreen HP1-beta / biotin-H3K9me3 peptide binding; Potency, µM (highest dose often 114 µM), usual class: inhibitors; actives 0.56% (n = 390,000); note: nearly all actives have a fitted effect of over 70% in size
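AlphaScreen: HP1-beta (50 nM) preformed 30 min with biotin-H3(1-18)K9me3 peptide (50 nM) in PBS pH 7.4, 0.01% Tween-20. Compound added for 30 min at RT, then streptavidin donor/nickel chelate acceptor beads (10 ug/mL) for 30 min.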
G9a inh = G9a (human) methyltransferase inhibition; G9a H3K9 monomethylation, AlphaScreen, 2 h; Potency, µM (series often up to 102 µM), actives largely listed as inhibitors; actives 8.8% (n = 350,000); note: nearly all actives have a fitted effect of over 75% in size
Target sequence (Q96KQ7 913-1193 limits assumed): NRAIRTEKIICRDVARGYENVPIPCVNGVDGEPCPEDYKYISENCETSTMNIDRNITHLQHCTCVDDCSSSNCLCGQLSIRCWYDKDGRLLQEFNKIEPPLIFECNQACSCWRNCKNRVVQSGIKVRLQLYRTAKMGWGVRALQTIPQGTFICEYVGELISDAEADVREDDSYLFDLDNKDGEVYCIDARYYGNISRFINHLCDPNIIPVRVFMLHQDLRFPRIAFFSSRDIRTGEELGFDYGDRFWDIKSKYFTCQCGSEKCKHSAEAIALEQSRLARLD
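Methyltransferase reactions run at room temperature for 2 h (20 nM enzyme, 500 nM biotin-H3K9 peptide, 20 uM SAM) after a 15 min compound preincubation; product detected by AlphaScreen beads and anti-H3K9me1 antibody.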
JMJD2A Tudor = blocks the human JMJD2A Tudor domain; O75164; AlphaScreen JMJD2A-Tudor / H3K4me3 peptide binding; Potency, µM (doses to about 114 µM), actives largely listed as inhibitors; actives 4.4% (n = 390,000); note: nearly all actives have a fitted effect of over 50% in size
PLK1 PBD inh = blocks phosphopeptide binding to human PLK1 polo-box domain. P53350. Plk1 PBD binding of FITC phosphopeptide, fluorescence polarization. Potency, µM, hits mostly inhibitors. actives 2.8% (n = 360,000); note: series mostly up to about 57 µM; nearly all actives have a fitted effect of over 65% in size
Each line names hits and unclear results; the compound was inactive in the other large screens; ! = not confirmed by another sample. Unless noted, calls come from the whole dose curve; as a rule, active = well fitted curve in the direction sought with a large enough effect; inconclusive = small, poorly fitted or top-dose-only effect, or another doubt; inactive = no such curve, though single readings can be large; an effect the other way counts as inactive or inconclusive.

CN(C)S(=O)(=O)n1cc(/C=C(\NC(=O)c2ccccc2F)C(=O)N2CCOCC2)c2ccccc21	JMJD2A Tudor inconclusive, PLK1 PBD inh 19µM
CC(C)n1nnnc1SCC(=O)Nc1ccccc1N1CCOCC1	none
CCOc1cc(/C=C2\SC(=O)N=C2N)ccc1O	none
N#Cc1nc(COc2ccccc2F)oc1NCc1ccc(F)cc1	BAZ2B block inconclusive, G9a inh 35µM
O=C(NC1CC(=O)N(c2cccc(F)c2)C1)c1ccc(Br)o1 (stereo not given)	none (no result: PI5P4K alpha inh, PLK1 PBD inh)
Cc1[nH]n(-c2ccccc2)c(=O)c1C(=O)c1ccccc1	G9a inh inconclusive
CC(C)OC(=O)c1sc2nc(-c3ccccc3)ccc2c1N	none (no result: PI5P4K alpha inh, G9a inh)
O=C(CSc1nnc(SCc2ccc(Cl)cc2)s1)N/N=C/c1ccc(C(=O)O)cc1	PLK1 PBD inh 67µM (no result: G9a inh)
COc1ccc(CNC2CC(C)N(C)CC2C)cc1OC (stereo not given)	none
O=[N+]([O-])c1ccc(O)c(-c2nn[nH]n2)c1	BAZ2B block 2.82µM, PI5P4K alpha inh -53.6, HP1b binding inh inconclusive, G9a inh inconclusive, JMJD2A Tudor 3.16µM, PLK1 PBD inh 3.36µM
CCOC(=O)CCCNC(=O)c1cncc(O)c1	BAZ2B block inconclusive, G9a inh 56µM
CCCN(CCC)C1=N/C(=C\c2ccco2)C(=O)N1c1ccccc1	BAZ2B block 50µM, G9a inh inconclusive
COc1ccc(N2CCN(C(CNC(=O)OCc3ccccc3)c3ccco3)CC2)cc1 (stereo not given)	BAZ2B block 39.8µM, HP1b binding inh inconclusive, G9a inh 25.1µM, JMJD2A Tudor 39.8µM
Cc1ccc(OCCCCNC2CCCCC2)c(C)c1	BAZ2B block 79.4µM, G9a inh 14.1µM, JMJD2A Tudor 28.2µM
Cc1ccc(C(=O)Oc2coc(CSc3nnc(NC(=O)c4cccs4)s3)cc2=O)cc1	PI5P4K alpha inh inconclusive, G9a inh 13µM
CCOC(=O)C1=C(C)OC(=Cc2ccccc2)C1=O	none (no result: BAZ2B block, HP1b binding inh, G9a inh, JMJD2A Tudor)
COc1cc2c3c(c1)-c1c(sn(-c4cc(OC)ccc4OC)c1=S)C(C)(C)N3C(=O)C2=O	BAZ2B block 7.1µM, G9a inh inconclusive
COc1ccc(-c2ccc(CN3C(C)C(=O)N(Cc4cn(CCC5OCCO5)nn4)CCS3(=O)=O)cc2)cn1 (stereo not given)	none (no result: BAZ2B block, HP1b binding inh, G9a inh, JMJD2A Tudor)
CCOC(=O)C1=C(C)N=c2s/c(=C\c3ccc(C(=O)O)cc3)c(=O)n2C1c1ccc(OC)cc1OC (stereo not given)	none (no result: BAZ2B block, G9a inh)
COc1cccc(NC(=O)CN(C)C(=O)c2ccc3[nH]c4c(c3c2)CC(C)CC4)c1 (stereo not given)	BAZ2B block 39.8µM, G9a inh 35.5µM, JMJD2A Tudor inconclusive
Cc1oc2c(cc(NS(=O)(=O)c3ccc(C(C)C)cc3)c3ccccc32)c1C(=O)O	BAZ2B block 50.1µM!, G9a inh 50.1µM!, JMJD2A Tudor inconclusive, PLK1 PBD inh 18.9µM
O=C(Nc1ccc2nc(SCC(=O)N3CCCc4ccccc43)sc2c1)c1cccc(Cl)c1	none (no result: PI5P4K alpha inh, PLK1 PBD inh)
Cc1ccc(C(=O)OCC(=O)N2CCOCC2)cc1	none
Cc1cc(Nc2ccc3c(c2)OCCO3)c2cc(Cl)ccc2n1	HP1b binding inh inconclusive, G9a inh inconclusive
COc1ccc(N2CCN(c3ncnc4onc(C)c34)CC2)cc1	G9a inh inconclusive (no result: PI5P4K alpha inh, PLK1 PBD inh)
COc1ccc(C(=O)Nc2ccc(-c3nnn(CC(=O)N4CCN(C(=O)c5ccco5)CC4)n3)cc2)cc1	BAZ2B block 79.4µM, G9a inh 50.1µM
CCCNC(=S)N(Cc1ccccc1)Cc1nc2ccccc2c(=O)[nH]1	G9a inh 7.1µM
Cc1nc(SCC(=O)Nc2ccc3c(c2)OCCO3)nc(C)c1C	G9a inh 22.4µM, PLK1 PBD inh inconclusive
CCOc1ccc(N2CC(C(=O)Nc3nnc(Cc4ccc(OC)cc4)s3)CC2=O)cc1 (stereo not given)	G9a inh 10µM
Cc1ccc(-c2cn3nc(N4CCCC(C(=O)NCc5ccccc5F)C4)sc3n2)cc1 (stereo not given)	none (no result: PI5P4K alpha inh, PLK1 PBD inh)
Cc1ccc(N2C(S)=C(C#N)C(=O)NC23CCCCC3)cc1	G9a inh 28µM
Cc1ccc(NC(=O)CSCC(=O)N(CCC(C)C)c2c(N)n(Cc3ccccc3)c(=O)[nH]c2=O)cc1	G9a inh 56µM
COCc1c(C(=O)N/N=C/c2c[nH]c3ccccc23)nnn1-c1nonc1N	none
Cc1csc(NC(=O)c2cc(-c3ccccc3)nc3ccccc23)n1	G9a inh 71µM
Cc1cccc(N2C(S)=C(C#N)C(=O)NC23CCCCC3)c1	BAZ2B block inconclusive, G9a inh inconclusive
O=c1c(-c2cc(F)cc(F)c2)nc2cncnc2n1Cc1ccc(F)cc1	none (no result: BAZ2B block, PI5P4K alpha inh, HP1b binding inh, JMJD2A Tudor, PLK1 PBD inh)
Cn1c(N)c(Sc2ccc([N+](=O)[O-])cc2)c(=O)n(C)c1=O	JMJD2A Tudor inconclusive
CN(C)c1ccc(CNc2ncnc3sccc23)cc1	G9a inh 13µM
CCCCn1nnnc1C(c1cc2ccccc2o1)N1CCN(C(=O)OC(C)(C)C)CC1 (stereo not given)	none (no result: BAZ2B block, HP1b binding inh, G9a inh, JMJD2A Tudor)
COc1ccc(OC)c(C2=NS(=O)(=O)N(C)C(C(=O)Nc3ccc(C(C)=O)cc3)=C2)c1	JMJD2A Tudor inconclusive, PLK1 PBD inh 30µM
CCC(CNc1cc(OC)cc2cccnc12)NC1CCCCC1 (stereo not given)	BAZ2B block inconclusive, G9a inh 5.01µM, JMJD2A Tudor 56.2µM
Cc1cc(O)c(C(=O)/C=C/c2ccccc2)c(=O)o1	PI5P4K alpha inh -50.5, G9a inh inconclusive
CN(Cc1ccccc1C#N)S(=O)(=O)c1cccs1	none
Cc1c(C2Nc3ccccc3C(=O)N2O)cnn1C (stereo not given)	G9a inh 10µM, JMJD2A Tudor inconclusive
CN=c1scc(C)n1/N=C/c1ccc(O)cc1	BAZ2B block inconclusive, G9a inh inconclusive
CCC(CC)c1nnc(NC(=O)c2cc([N+](=O)[O-])ccc2N2CCOCC2)s1	JMJD2A Tudor inconclusive, PLK1 PBD inh inconclusive (no result: BAZ2B block, G9a inh)
O=C(O)c1ccccc1CSc1nc2ccccc2[nH]1	G9a inh 50.1µM
CCOc1ccccc1NC(=O)C(NS(=O)(=O)c1ccc2c(c1)CCC(=O)N2)c1ccccc1 (stereo not given)	none (no result: PI5P4K alpha inh, PLK1 PBD inh)
O=C1CSc2ccc(C(=O)Nc3cccc(S(=O)(=O)Nc4ccc(Br)cc4)c3)cc2N1	BAZ2B block inconclusive, PI5P4K alpha inh inconclusive, G9a inh inconclusive, JMJD2A Tudor inconclusive, PLK1 PBD inh 21.2µM
Cc1cc(Cl)ccc1NC(=O)CN1C(=O)COc2ccc(S(=O)(=O)N3CCC(C)CC3)cc21	none (no result: PI5P4K alpha inh, PLK1 PBD inh)

High-throughput results deposited in PubChem BioAssay by National Center for Advancing Translational Sciences (NCATS).
